Experimental findings from PubChem BioAssay AID1851 (National Center for Advancing Translational Sciences (NCATS), 2009) are described below.

Values joined by “and” are separate entries in the source; they are usually repeats but may differ in a detail not shown here. Identical values can stand only once. About 5,800 (36%) of roughly 16,000 compounds were called active. Inconclusive results (about 23%) are left out. The call rests on the fitted dose curve; in most records, active means well fitted curve in the direction sought with a large enough effect; inconclusive means small, poorly fitted or top-dose-only effect, or effect the other way; inactive means no such curve, though single readings can be large or run the other way. The list shows a part of the results.

One may read the AC50 as the concentration at which the activity in the assay is half-maximal.
On the % scale 0 is the no-effect control and ±100 the full control effect.

For this assay, the target named is Cytochrome P450 2C19 (Homo sapiens) (UniProt P33261). Put plainly: Cytochrome panel assay with activity outcomes. The conditions noted are these: recombinant CYP, pro-luciferin dealkylation, luminescence, p450-cyp2c19; series mostly up to 57.1 µM; activity, negative = inhibition: at the top concentration.
Chain of Cytochrome P450 2C19 (Homo sapiens) (P33261 whole entry, looked up): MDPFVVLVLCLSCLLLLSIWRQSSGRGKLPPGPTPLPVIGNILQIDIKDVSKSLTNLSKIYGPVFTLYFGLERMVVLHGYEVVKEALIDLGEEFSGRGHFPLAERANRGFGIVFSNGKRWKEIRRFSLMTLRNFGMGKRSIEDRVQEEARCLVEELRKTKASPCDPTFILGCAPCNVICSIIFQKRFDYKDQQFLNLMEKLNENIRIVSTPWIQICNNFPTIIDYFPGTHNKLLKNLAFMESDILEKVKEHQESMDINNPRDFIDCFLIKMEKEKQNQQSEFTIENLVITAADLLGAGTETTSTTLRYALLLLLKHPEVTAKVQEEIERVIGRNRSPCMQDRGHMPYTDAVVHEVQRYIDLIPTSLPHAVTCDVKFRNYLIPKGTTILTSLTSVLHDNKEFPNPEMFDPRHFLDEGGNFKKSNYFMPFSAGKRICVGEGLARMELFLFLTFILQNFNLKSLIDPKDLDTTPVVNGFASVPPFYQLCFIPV
Turning to `CCN1CCN(CCCNC(=O)C(NC(=O)C2CCC(C)CC2)C(C)C)CC1` (stereo not drawn), the “activity, negative = inhibition” value is 9.56% (inactive). As for `CCOc1ccc(-n2c(SCC(=O)Nc3ccc(OC)cc3)nc3c(c2=O)SCC3)cc1`, the AC50 is 7.08 µM (active). Same read-out and setting: for `COc1ccc(CNc2ccnc(-c3cccc(C#N)c3)n2)c(OC)c1` the value was 3.98 µM (active). Same read-out and setting: the figure for `Cc1cccc(CNc2ncncc2-c2ccc3c(c2)OCO3)c1` is 0.501 µM (active).

Turning to `CC(C)NC(=O)CSc1nnc(C2CC2)n1-c1ccccc1`, the “activity, negative = inhibition” value is 20.4% (inactive). Turning to `NCCNCC1CCNCC1`, the activity, negative = inhibition is 2.44% [at 11.4 µM] (inactive). `CS[C@@H](CC(=O)O)C(=O)O`: the activity, negative = inhibition was 17.7% [at 11.4 µM] (inactive). Still for that read-out and setting: the figure for `NC(N)=Nc1nc2ccc([N+](=O)[O-])cc2[nH]1` is -5.76% [at 11.4 µM] (inactive). The same measure, in the same setting: the figure for `c1cncc(-c2cc(NCc3cccs3)ncn2)c1` is -32.9% (inactive). As to `O=c1c(-c2cccs2)nc2cncnc2n1-c1ccccc1`, the AC50 was 6.31 µM (active). Regarding `Fc1ccc(-c2[nH]ncc2-c2nnnn2-c2ccccc2)c(F)c1`, the AC50 was 0.631 µM (active). Take `c1ccc2c(c1)oc1c(NCCCn3ccnc3)ncnc12`: the AC50 is 3.55 µM (active). With `CC[C@H](CN(C)C)C(=O)c1ccco1`, the activity, negative = inhibition was 8.39% [at 11.4 µM] (inactive). Same read-out and setting: the figure for `CC(C)(N=NC(C)(C)C1=NCCN1)C1=NCCN1` is 30.5% [at 11.4 µM] (inactive).

`O=C(c1cc(C(F)(F)F)cc(C(F)(F)F)c1)N1CCC[C@@]2(CCN(c3ccccn3)C2)C1`: the “activity, negative = inhibition” value was -29.6% (inactive).

`OCCCNCc1ccccn1`: the activity, negative = inhibition is 31.9% [at 11.4 µM] (inactive). As to `CCS(=O)(=O)N1CCC[C@H]2CN3CCc4cc(OC)ccc4[C@@H]3C[C@@H]21`, the “activity, negative = inhibition” value is -31.5% (inactive).

Take `CCCNC1CCS(=O)(=O)C1` (stereo not drawn): the “activity, negative = inhibition” value was 3.5% (inactive). The same measure, in the same setting: for `CNc1nc(-c2ccccc2CN(C)C)nc2ccccc12` the value was -18.6% (inactive).

In the case of `Oc1c(Br)cc(Br)cc1CN(Cc1cc(Br)cc(Br)c1O)C1CCCCC1`, the AC50 is 0.316 µM (active). The same measure, in the same setting: the figure for `Cc1cc2cc(CNC(=O)CC(C)C)ccc2n1C` is 11.2 µM (active); for `COc1ccc2[nH]cc(CCNc3ncnc4ccc(-c5ccccc5C#N)cc34)c2c1` it is 2 µM (active). Regarding `Nc1cc(=O)[nH]c(SCC(=O)Nc2ccc(S(=O)(=O)N3CCOCC3)cc2)n1`, the “activity, negative = inhibition” value was 25.5% (inactive). Turning to `CC1=CC(=C2C(=O)c3ccccc3C2=O)C=C(C)O1`, the AC50 was 25.1 µM (active). In the case of `CCOc1ccc2c(ccc(/C=C\c3cc(C)c4cccnc4c3O)[n+]2C)c1`, the activity, negative = inhibition is 27.7% [at 11.4 µM] (inactive).

For the molecule `Cc1cccc(-c2nnc(SCc3ccccc3)o2)c1`, the AC50 was 11.2 µM (active). On the same count and under the same terms, for `CCC(C)C(NS(=O)(=O)c1ccc(C)cc1)C(=O)Oc1ccc2c3c(c(=O)oc2c1)CCC3` (stereo not drawn) the value was 3.98 µM (active). With `c1cncc(CNc2cc(-c3ccoc3)ncn2)c1`, the “activity, negative = inhibition” value was -30.3% (inactive).

Regarding `N[C@H](CCC(=O)NCC(=O)O)C(=O)O`, the “activity, negative = inhibition” value was -14.1% (inactive). For `CCSc1nnc(NC(=O)COc2ccc3ccccc3c2)s1`, the AC50 was 0.282 µM (active).

For the molecule `CC(=O)OC[C@@H]1O[C@@H](O/N=C2/C[C@@H](O)[C@@H](O)[C@@H]3[C@H]4C(=O)N(c5ccc(F)cc5F)C(=O)[C@@H]4CC[C@@H]23)[C@H](OC(C)=O)[C@H](OC(C)=O)[C@@H]1OC(C)=O`, the “activity, negative = inhibition” value was 51.5% [at 11.4 µM] (inactive). Turning to `CCN(CC)CCOc1ccc2nc(N(C)C)sc2c1`, the “activity, negative = inhibition” value is -20.4% (inactive).

In the case of `Cc1ccc(Nc2ccc(-n3ccnc3)nn2)cc1C`, the AC50 is 0.0501 µM (active). Take `O=C(O)CSc1cc(-c2ccccc2)nc2ccccc12`: the activity, negative = inhibition was 1.28% [at 11.4 µM] (inactive). As for `CCNc1ncc2nc(CCc3ccccc3)c(=O)n(C3CC3)c2n1`, the AC50 was 6.31 µM (active).

Turning to `Cc1ccc2ncc([N+](=O)[O-])n2c1`, the “activity, negative = inhibition” value was -12.1% (inactive). The same measure, in the same setting: the figure for `CCNc1ncc2nc(-c3ccccc3)c(=O)n(Cc3cccs3)c2n1` is -10.5% (inactive).

Take `Cc1c(NC(=O)CN2C(=O)C3C4C=CC(C4)C3C2=O)c(=O)n(-c2ccccc2)n1C` (stereo not drawn): the “activity, negative = inhibition” value was -21.4% (inactive). Take `O=C(NCc1ccccn1)c1cc(-c2ccccc2Cl)on1`: the AC50 was 14.1 µM (active). For `COC(=O)c1ccccc1NC(=O)c1ccc(COc2ccc(C)c(C)c2)o1`, the AC50 is 2 µM (active). Turning to `COC(=O)c1c(NC(=O)c2ccco2)sc2c1CCC2`, the AC50 is 4.47 µM (active). On the same count and under the same terms, for `COc1cc(NC(=O)c2cc3nc(-c4ccccc4)cc(-c4ccccc4)n3n2)cc(OC)c1OC` the value was 6.31 µM (active).

With `Cc1ccc(S(=O)(=O)c2c(C)nn(C(C)(C)C)c2OC(=O)c2cccs2)cc1`, the AC50 was 1 µM (active).

With `COc1cc(N)c(Cl)cc1C(=O)OCCCN1CCCCC1`, the “activity, negative = inhibition” value was -22.8% (inactive). Regarding `Oc1c(Br)cc(CN(Cc2cc(Br)c(O)c(Br)c2)C2CCCCC2)cc1Br`, the activity, negative = inhibition was -5.38% [at 11.4 µM] (inactive).

Turning to `COc1ccc(-n2c(CNC(=O)c3ccc(S(=O)(=O)N4CCCC4)cc3)n[nH]c2=S)cc1`, the “activity, negative = inhibition” value is -27.5% (inactive). On the same count and under the same terms, for `COc1ccccc1CN1CC[C@@]2(CCCN(C(=O)c3ccco3)C2)C1` the value was -12.6% (inactive); for `NC(=O)c1ccc[n+](CC(=O)OCCC23CC4CC(CC(C4)C2)C3)c1`, -28.6% (inactive).

As for `Cc1ccc(/C=C/C(=O)N2CC(C)CC(C)C2)o1` (stereo not drawn), the concentration at half-maximal activity (AC50) was 11.2 µM (active).

Consider `Cc1cccc(NC(=O)CCS(=O)(=O)c2cccc3nsnc23)c1C`, for which the AC50 was 14.1 µM (active). As to `Cn1c(OCc2ccc3c(c2)OCO3)nc2c1c(=O)n(Cc1ccc(Cl)c(Cl)c1)c(=O)n2C`, the half-maximal activity concentration (AC50) was 10 µM (active). For `O=C(O)c1c[nH]c2c(ccc3[nH]cc(C(=O)O)c(=O)c32)c1=O`, the activity, negative = inhibition was -8.42% [at 11.4 µM] (inactive). `N#Cc1c[nH]n2c(=O)c3c(nc12)CCCC3`: the “activity, negative = inhibition” value was -4.58% (inactive).

Regarding `Cc1ccc([N+](=O)[O-])cc1NC(=S)NC(=O)C(C)(C)C`, the AC50 is 2 µM (active).

Consider `CC(=O)c1ccc(N2CCC(c3cc(-c4ccc(Cl)cc4Cl)n[nH]3)CC2)c([N+](=O)[O-])c1`, for which the AC50 was 0.282 µM (active). In the case of `c1ccc(SCCc2ccncc2)cc1`, the AC50 is 447 nM (active) and 794 nM (active). The same measure, in the same setting: the figure for `Cc1nn(C)c(Oc2cccc(Cl)c2)c1C=O` is 6.31 µM (active). As to `COc1ccccc1CN1CCC2(CC1)CCN(C(=O)c1c(C)noc1C)CC2`, the “activity, negative = inhibition” value was 41.5% (inactive).
